Results on seven compounds are retold here after PubChem BioAssay (NCI).

This is part of a sample that, as a whole, favours compounds with a hit. Of some 83,000 tested, about 20% had one in any assay.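 Treatment: one concentration, 48 hours, 96-well format. Scoring: percent growth, with anything below 10 considered active.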 Activity calls are given as the source filed them.

Experiment in all cases: NCI-60 one-dose screen, 48 h (100 = growth as untreated, 0 = no growth, -100 = all killed)
Conditions in all cases: 10 µM unless noted

Assay [1] relates to HCT-15 colon.
Assay [2] relates to HT29 colon.
Assay [3] concerns SNB-75 CNS.
Assay [4] concerns SNB-19 CNS.
For assay [5], the system named is U251 CNS.
The test system of assay [6] is PC-3 prostate.
Assay [7] deals with SK-MEL-5 melanoma.
The subject of assay [8] is UACC-62 melanoma.
Assay [9] has as its system LOX IMVI melanoma.
For assay [10], the system named is SK-MEL-28 melanoma.
Assay [11] relates to SK-MEL-2 melanoma.
Assay [12] has as its system EKVX NSCLC.
For assay [13], the system named is SN12C renal.
Assay [14] relates to UO-31 renal.
In assay [15] the test system is TK-10 renal.
In assay [16] the test system is ACHN renal.
Assay [17] relates to CAKI-1 renal.
The test system of assay [18] is A498 renal.
The test system of assay [19] is CCRF-CEM leukemia.
The test system of assay [20] is MOLT-4 leukemia.

For the compound `CS(=O)(=O)c1ccc(-c2nc3cc(Cl)ccc3n2CC(=O)N/N=C/c2ccc(Cl)cc2)cc1`, the growth in [1] is 72.6% (inactive); in assay [2] it was 36.2% (inactive); in assay [3] it was 42.1% (inactive); in assay [4], 51.3% (inactive); in assay [5], 30.5% (inactive); in assay [6], 45.5% (inactive). For the same compound, the growth is 23.1% (inactive) in assay [7]; 56.2% (inactive) in [8]; 30.7% (inactive) in [9]; 43.6% (inactive) in assay [10]; 44.3% (inactive) in [11]; 72.1% (inactive) in assay [12]. The growth in assay [13] is 69.3% (inactive); in assay [14], 77.8% (inactive); in assay [15] it was 81.7% (inactive); in [16], 61.5% (inactive); in assay [17], 71.3% (inactive); in assay [18], 68.4% (inactive). For the same compound, the results for the growth in [19] and in [20] were 19.9% (inactive) and 12.6% (inactive), respectively.
As to `C=C1C(=O)O[C@H]2[C@H]1CC/C(COC(=O)/C=C/C(=O)NCc1ccc(Cn3c(=O)sn(-c4ccccc4)c3=O)cc1)=C\CC[C@@]1(C)O[C@@H]21`, the growth is 32.9% (inactive) in [1]; -46.6% (active) in assay [2]; 70.7% (inactive) in [3]; 61.8% (inactive) in assay [4]; 20.7% (inactive) in [5]; 57.1% (inactive) in [6]. Moreover, the growth in [7] is -27.8% (active); in [8], -80.8% (active); in [9], -85.2% (active); in assay [10], -40.1% (active); in [11], -13.6% (active); in [12], 52.3% (inactive). For the same compound, the growth was -43.7% (active) in assay [13]; 17.9% (inactive) in assay [14]; -38.6% (active) in [15]; -47.3% (active) in assay [16]; 35.5% (inactive) in assay [17]; 97.1% (inactive) in assay [18]. Also, the growth in assay [19] was -30.6% (active); in [20], -27.7% (active).
For `COc1cc(/C=C/c2nc(Nc3ccc(S(=O)(=O)Nc4cc(C)on4)cc3)c3ccccc3n2)ccc1O`, the growth is 31.8% (inactive) in assay [1]; 85.4% (inactive) in assay [2]; 59.7% (inactive) in assay [3]; 64.3% (inactive) in assay [4]; 61.4% (inactive) in [5]; 80.4% (inactive) in assay [6]. Further, the growth in [7] was 52.6% (inactive); in assay [8] it was 46.6% (inactive); in [9], 59.5% (inactive); in assay [10] it was 74% (inactive); in assay [11], 72% (inactive); in [12] it was 73.3% (inactive). In addition, the growth in [13] was 60.7% (inactive); in assay [14], 58% (inactive); in assay [15] it was 93% (inactive); in assay [16], 83.6% (inactive); in [17] it was 45% (inactive); in assay [18], 95.2% (inactive). In addition, the growth in assay [19] is 55.9% (inactive); in [20] it was 42.1% (inactive).
With `CC1(C)N=C(N)N=C(N)N1c1ccc(Cl)c(Cl)c1`, the growth in assay [1] was 30.6% (inactive); in assay [2], 36.2% (inactive); in [3], 71.2% (inactive); in assay [4] it was 40.3% (inactive); in assay [5], 30.1% (inactive); in [6], 38.3% (inactive). In addition, the growth in [7] is 25.2% (inactive); in assay [8], 27.4% (inactive); in assay [9] it was 18.8% (inactive); in [10], 78.6% (inactive); in assay [11], 64.6% (inactive); in [12] it was 52.5% (inactive). Besides, the growth in assay [13] was 27.1% (inactive); in [14], 48.3% (inactive); in assay [15] it was 48.5% (inactive); in [16] it was 28.4% (inactive); in assay [17], 60.8% (inactive); in assay [18], 99.1% (inactive). The growth was 32% (inactive) in [19] and 34.6% (inactive) in assay [20].
In the case of `CCn1c(Sc2nnc(NC(=O)CSC(=S)N3CCCCC3)s2)nc2c1c(=O)n(C)c(=O)n2C`, the growth in assay [1] was 49% (inactive); in assay [2], 41.3% (inactive); in assay [3], 88.7% (inactive); in assay [4], 87.5% (inactive); in [5] it was 96.2% (inactive); in [6], 79.2% (inactive). For the same compound, the growth in assay [7] was 85.4% (inactive); in assay [8], 60.8% (inactive); in assay [9] it was 81.5% (inactive); in [10], 78.1% (inactive); in assay [11], 81.2% (inactive); in assay [12], 88.5% (inactive). The growth in assay [13] is 96.6% (inactive); in [14], 79.8% (inactive); in assay [15], 95.8% (inactive); in assay [16], 77.5% (inactive); in assay [17] it was 47.7% (inactive); in [19], 84.7% (inactive). For the same compound, the growth in [20] is 97.6% (inactive).
Regarding `Cc1ccc(S(=O)(=O)N(CC[C@@H]2C[C@H]2c2cc3ccccc3o2)C(=O)NC2CCCCC2)cc1`, the growth was 92.3% (inactive) in assay [1]; 90.8% (inactive) in assay [2]; 102% (inactive) in [3]; 99.8% (inactive) in [4]; 100% (inactive) in assay [5]; 95.6% (inactive) in assay [6]. Also, the growth in assay [7] was 101% (inactive); in [8] it was 78.4% (inactive); in [9], 90.5% (inactive); in [10], 95.7% (inactive); in assay [11], 101% (inactive); in assay [12], 101% (inactive). The growth is 100% (inactive) in assay [13]; 75.9% (inactive) in assay [14]; 106% (inactive) in assay [15]; 96.9% (inactive) in assay [16]; 80.1% (inactive) in assay [17]; 118% (inactive) in assay [19]. For the same compound, the growth in assay [20] is 94.7% (inactive).
Consider `CN1C(=O)CCC(N2C(=O)c3cccc(NCCOCCOCCNC(=O)c4cc5c(o4)C(=O)c4ccccc4C5=O)c3C2=O)C1=O` (configuration not stated), for which the growth in [1] is -79% (active); in [2] it was 0.328% (active); in [3], -98.2% (active); in [4], 1.34% (active); in [5], -5.25% (active); in assay [6] it was 7.64% (active). For the same compound, the growth is -97% (active) in [7]; -91% (active) in assay [8]; -53.6% (active) in assay [9]; -19.9% (active) in assay [10]; 6.39% (active) in [11]; 9.9% (active) in assay [12]. The growth in assay [13] was -86.2% (active); in assay [14], -52.6% (active); in assay [15] it was 32.4% (inactive); in [16] it was 8.82% (active); in assay [17], -0.721% (active); in assay [19], 18.4% (inactive). Moreover, in [20], the growth was 11.1% (inactive).
